These results are taken from PubChem BioAssay (EPA / NIEHS).

Structures are written as SMILES. Activity calls are given as the source filed them. The calls were made as follows: active = hit-call score of the fitted dose curve at least 0.9, where 1 is the maximum; inactive = score below 0.9.

Read-out in assay [1]: TIMP metallopeptidase inhibitor 2 (TIMP2), TIMP2 (gene 7077)
The experiment in a line: BSK_KF3CT_TIMP2: BioMAP Diversity Plus: KF3CT Assay for TIMP metallopeptidase inhibitor 2 (TIMP2) Biomarker Activity (AID 2283071). The settings on record: primary human keratinocytes with fibroblasts; actives raise or lower the signal. The essentials: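 ELISA readout of TIMP-2 in keratinocyte plus foreskin fibroblast co-cultures (human skin primary cells), 24 h post-dose. Gain or loss of signal fitted relative to DMSO.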

Read-out in assay [2]: Transforming growth factor beta 1 (TGFb1), TGFB1 (gene 7040)
The experiment in a line: BSK_KF3CT_TGFb1: BioMAP Diversity Plus: KF3CT Assay for Transforming growth factor beta 1 (TGFb1) Biomarker Activity (AID 2283072). As to conditions: primary human keratinocytes with fibroblasts; actives raise or lower the signal. The essentials: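 Read-out: ELISA for TGF-b1 in keratinocyte/foreskin fibroblast human skin co-culture, 24 h after dosing; bidirectional curve fit vs DMSO baseline; gain or loss of signal scored.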

Read-out in assay [3]: C-C motif chemokine 2 (Homo sapiens) (UniProt P13500)
In words: BSK_KF3CT_MCP1: BioMAP Diversity Plus: KF3CT Assay for Monocyte Chemoattractant Protein 1 (MCP1/CCL2) Biomarker Activity (AID 2283073). As to conditions: primary human keratinocytes with fibroblasts; actives raise or lower the signal. The essentials: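 Human keratinocyte plus foreskin fibroblast primary co-culture exposed to chemical for 24 h. MCP-1 levels measured by ELISA. Bidirectional curve fitting relative to DMSO negative control as baseline.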

Read-out in assay [4]: Matrix Metallopeptidase 9 (MMP9), MMP9 (gene 4318)
In words: BSK_KF3CT_MMP9: BioMAP Diversity Plus: KF3CT Assay for Matrix Metallopeptidase 9 (MMP9) Biomarker Activity (AID 2283074).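 As to AC50: MMP9 protein level quantified by ELISA in the co-culture.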 The settings on record: primary human keratinocytes with fibroblasts; actives raise or lower the signal. The essentials: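 ELISA read-out of MMP-9 at 24 h post-dosing in a co-culture of human skin keratinocytes and foreskin fibroblasts. Gain or loss of signal was fitted in both directions against DMSO.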

Read-out in assay [5]: urokinase plasminogen activator (uPA), PLAU (gene 5328)
In words: BSK_KF3CT_uPA: BioMAP Diversity Plus: KF3CT Assay for urokinase plasminogen activator (uPA) Biomarker Activity (AID 2283075). The settings on record: primary human keratinocytes with fibroblasts; actives raise or lower the signal. The essentials: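 Skin co-culture (keratinocytes + foreskin fibroblasts), human primary; 24 h post-dose; uPA by ELISA; gain/loss fit vs DMSO baseline.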

Read-out in assay [6]: CD40, CD40 (gene 958)
In words: BSK_LPS_CD40: BioMAP Diversity Plus: LPS Assay for CD40 Biomarker Activity (AID 2283076). As to conditions: primary human HUVEC with PBMC; actives raise or lower the signal. The essentials: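 Primary human umbilical vein endothelial cells co-cultured with peripheral blood mononuclear cells, LPS-stimulated, were dosed with chemical and read 24 h later. CD40 levels were measured by ELISA and fitted bidirectionally against DMSO as negative control and baseline.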

Read-out in assay [7]: E-selectin (Homo sapiens) (UniProt P16581)
In words: BSK_LPS_Eselectin: BioMAP Diversity Plus: LPS Assay for Eselectin Biomarker Activity (AID 2283077). The settings on record: primary human HUVEC with PBMC; actives raise or lower the signal. The essentials: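 Human umbilical vein endothelial cells co-cultured with peripheral blood mononuclear cells under LPS stimulation; E-selectin measured by ELISA 24 h after chemical dosing. Activity fitted bidirectionally against DMSO as negative control and baseline.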

Read-out in assay [8]: Interleukin-8 (IL8), CXCL8 (gene 3576)
The experiment in a line: BSK_LPS_IL8: BioMAP Diversity Plus: LPS Assay for Interleukin-8 (IL8) Biomarker Activity (AID 2283078). The settings on record: primary human HUVEC with PBMC; actives raise or lower the signal. The essentials: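 Human umbilical vein endothelial cells co-cultured with PBMC were stimulated with LPS; IL-8 levels were measured by ELISA 24 h after chemical dosing. Activity was fitted bidirectionally against DMSO as negative control and baseline.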

A short description of assay [9]: BSK_LPS_SRB: Viability Assessment in the BioMAP Diversity Plus: LPS Assay (AID 2283079).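 Also: total protein by sulforhodamine B absorbance as a cytotoxicity measure; measured one day after compound addition.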 As to conditions: primary human HUVEC with PBMC. The essentials: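 Human umbilical vein endothelial cells co-cultured with PBMC (LPS system) were dosed for 24 h. Total protein was stained with 0.1% sulforhodamine B after 10% TCA fixation, read at 560 nm, and fitted bidirectionally against DMSO baseline.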

Read-out in assay [10]: Interleukin-1 alpha (IL1a), IL1A (gene 3552)
In words: BSK_LPS_IL1a: BioMAP Diversity Plus: LPS Assay for Interleukin-1 alpha (IL1a) Biomarker Activity (AID 2283080). As to conditions: primary human HUVEC with PBMC; actives raise or lower the signal. The essentials: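 Human umbilical vein endothelial cells co-cultured with peripheral blood mononuclear cells were LPS-stimulated and exposed to test chemicals for 24 h. IL-1 alpha was quantified by ELISA, with bidirectional curve fitting against DMSO as the negative control and baseline.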

Read-out in assay [11]: Monocyte Chemoattractant Protein-1 (MCP1), CCL2 (gene 6347)
The experiment in a line: BSK_LPS_MCP1: BioMAP Diversity Plus: LPS Assay for Monocyte Chemoattractant Protein-1 (MCP1) Biomarker Activity (AID 2283081).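 As to AC50: secreted MCP-1 protein quantified by ELISA in culture supernatant.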 As to conditions: primary human HUVEC with PBMC; actives raise or lower the signal. The essentials:
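HUVEC plus PBMC co-culture (human primary cells, LPS system) exposed to test chemical for 24 h; MCP-1 measured by ELISA. Bidirectional curve fitting against DMSO baseline; parallel SRB total-protein staining flags overt cytotoxicity.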

Assay [12] is described as follows: BSK_LPS_PGE2: BioMAP Diversity Plus: LPS Assay for Prostaglandin E2 (PGE2) Biomarker Activity (AID 2283082).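 As to AC50: secreted prostaglandin E2 measured by ELISA in LPS-stimulated co-culture.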 The settings on record: primary human HUVEC with PBMC; actives raise or lower the signal. The essentials: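 ELISA read-out of PGE2 from human umbilical vein endothelial cells co-cultured with peripheral blood mononuclear cells under LPS, 24 h post-dose. Gain or loss of signal scored relative to DMSO baseline.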

Read-out in assay [13]: Macrophage colony-stimulating factor (MCSF), CSF1 (gene 1435)
In words: BSK_LPS_MCSF: BioMAP Diversity Plus: LPS Assay for Macrophage colony-stimulating factor (MCSF) Biomarker Activity (AID 2283083). As to conditions: primary human HUVEC with PBMC; actives raise or lower the signal. The essentials:
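Human umbilical vein endothelial cells co-cultured with peripheral blood mononuclear cells were exposed to compound for 24 h. M-CSF levels were measured by ELISA, and bidirectional curve fitting used DMSO as the negative control and baseline.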

Read-out in assay [14]: Tissue Factor, F3 (gene 2152)
The experiment in a line: BSK_LPS_TissueFactor: BioMAP Diversity Plus: LPS Assay for Tissue Factor Biomarker Activity (AID 2283084). As to conditions: primary human HUVEC with PBMC; actives raise or lower the signal. The essentials:
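Human umbilical vein endothelial cells co-cultured with peripheral blood mononuclear cells were dosed and stimulated with LPS. Cell-surface CD142 was quantified by ELISA at 24 h. Activity was fitted bidirectionally against DMSO baseline.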

Read-out in assay [15]: Tumor necrosis factor (Homo sapiens) (UniProt P01375)
In words: BSK_LPS_TNFa: BioMAP Diversity Plus: LPS Assay for Tumour Necrosis Factor alpha (TNFa) Biomarker Activity (AID 2283085).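 As to AC50: TNFa protein level quantified by ELISA in the co-culture.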 The settings on record: primary human HUVEC with PBMC; actives raise or lower the signal. The essentials:
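HUVEC/PBMC co-culture, LPS-stimulated; 24 h post-dose; TNFa by ELISA; gain or loss of signal fitted bidirectionally vs DMSO baseline.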

Read-out in assay [16]: Vascular cell adhesion molecule 1 (VCAM1), VCAM1 (gene 7412)
In words: BSK_LPS_VCAM1: BioMAP Diversity Plus: LPS Assay for Vascular cell adhesion molecule 1 (VCAM1) Biomarker Activity (AID 2283086). As to conditions: primary human HUVEC with PBMC; actives raise or lower the signal. The essentials: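 ELISA read-out of VCAM-1 at 24 h post-dosing in an LPS-driven HUVEC/PBMC primary human co-culture; gain or loss of signal fitted bidirectionally against DMSO baseline. Cytotoxicity tracked in parallel cultures by SRB total-protein staining.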

Read-out in assay [17]: CD38, CD38 (gene 952)
In words: BSK_SAg_CD38: BioMAP Diversity Plus: SAg Assay for CD38 Biomarker Activity (AID 2283087). As to conditions: primary human HUVEC with PBMC; actives raise or lower the signal. The essentials:
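Measures CD38 on a human endothelial/PBMC co-culture driven by SEB and TSST-1, 24 h after compound exposure, using ELISA with fluorescence detection; DMSO defines baseline for bidirectional curve fitting.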

Read-out in assay [18]: CD40, CD40 (gene 958)
The experiment in a line: BSK_SAg_CD40: BioMAP Diversity Plus: SAg Assay for CD40 Biomarker Activity (AID 2283088). The settings on record: primary human HUVEC with PBMC; actives raise or lower the signal. The essentials: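 Human umbilical vein endothelial cells co-cultured with PBMC; CD40 levels measured by ELISA with fluorescence read-out 24 h after chemical dosing. Gain or loss of signal fitted bidirectionally against DMSO baseline.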

Read-out in assay [19]: CD69, CD69 (gene 969)
The experiment in a line: BSK_SAg_CD69: BioMAP Diversity Plus: SAg Assay for CD69 Biomarker Activity (AID 2283089).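 As to AC50: cell surface CD69 protein quantified by ELISA with fluorescence detection.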 As to conditions: primary human HUVEC with PBMC; actives raise or lower the signal. The essentials: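 Values derive from bidirectional fitting relative to DMSO vehicle. Cells: umbilical vein endothelium plus peripheral blood mononuclear cells, treated 24 h before fluorescent ELISA for CD69.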

Read-out in assay [20]: Monocyte Chemoattractant Protein-1 (MCP1), CCL2 (gene 6347)
The experiment in a line: BSK_SAg_MCP1: BioMAP Diversity Plus: SAg Assay for Monocyte Chemoattractant Protein-1 (MCP1) Biomarker Activity (AID 2283090). The settings on record: primary human HUVEC with PBMC; actives raise or lower the signal. The essentials:
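Values derive from bidirectional fitting of ELISA-measured MCP1 against DMSO controls. Readings were taken 24 h after dosing human vascular endothelial cells co-cultured with peripheral blood mononuclear cells under superantigen stimulation.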

Tumor necrosis factor (Homo sapiens), sequence (P01375 whole entry, looked up): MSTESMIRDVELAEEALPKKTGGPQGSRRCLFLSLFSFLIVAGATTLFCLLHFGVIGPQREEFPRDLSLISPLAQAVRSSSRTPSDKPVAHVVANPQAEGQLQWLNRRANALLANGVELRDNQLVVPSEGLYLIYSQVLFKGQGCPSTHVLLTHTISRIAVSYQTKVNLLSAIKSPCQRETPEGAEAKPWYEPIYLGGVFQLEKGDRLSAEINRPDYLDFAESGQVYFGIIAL
E-selectin (Homo sapiens), sequence (P16581 whole entry, looked up): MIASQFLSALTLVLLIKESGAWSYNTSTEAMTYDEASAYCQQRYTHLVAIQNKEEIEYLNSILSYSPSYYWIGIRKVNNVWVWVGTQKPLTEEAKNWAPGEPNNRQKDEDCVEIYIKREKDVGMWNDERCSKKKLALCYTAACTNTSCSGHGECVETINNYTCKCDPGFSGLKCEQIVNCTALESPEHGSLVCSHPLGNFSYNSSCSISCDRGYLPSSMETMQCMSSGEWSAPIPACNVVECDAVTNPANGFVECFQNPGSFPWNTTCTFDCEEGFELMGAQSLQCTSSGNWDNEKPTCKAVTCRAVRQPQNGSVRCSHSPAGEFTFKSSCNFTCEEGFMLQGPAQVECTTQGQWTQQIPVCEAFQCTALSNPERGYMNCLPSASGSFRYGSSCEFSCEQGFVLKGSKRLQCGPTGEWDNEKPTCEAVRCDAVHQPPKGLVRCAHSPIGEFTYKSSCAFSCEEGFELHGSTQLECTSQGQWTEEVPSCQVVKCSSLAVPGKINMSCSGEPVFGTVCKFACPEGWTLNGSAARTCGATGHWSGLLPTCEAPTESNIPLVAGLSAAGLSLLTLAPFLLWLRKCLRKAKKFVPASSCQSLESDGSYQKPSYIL

Turning to `N#Cc1c(Cl)c(Cl)c(Cl)c(C#N)c1Cl`, the AC50 (usually the midpoint of the concentration-response curve, whichever way the signal moves) in assay [1] was 1890 nM (active); in assay [2], 1320 nM (active); in [3], 1790 nM (active); in [4], 1230 nM (active); in assay [5] it was 1660 nM (active); in assay [6] it was 148 nM (active). The half-maximal activity concentration (AC50) in assay [7] was 758 nM (active); in assay [8], 1200 nM (active); in assay [9], 3650 nM (active); in assay [10], 1030 nM (active); in assay [11], 1160 nM (active); in assay [12], 148 nM (active). For the same compound, the AC50 is 924 nM (active) in assay [13]; 332 nM (active) in assay [14]; 134 nM (active) in [15]; 773 nM (active) in assay [16]; 953 nM (active) in assay [17]; 459 nM (active) in [18]. For the same compound, the AC50 was 1350 nM (active) in [19] and 1680 nM (active) in [20].
Turning to `Cc1cc(C)nc(NC(=O)NS(=O)(=O)c2ccccc2C(=O)OC2COC2)n1`, the outcome in [2], in assay [3], in [4], in assay [5], in assay [6] and in assay [7] was inactive. Moreover, the outcome in assay [8], in [9], in assay [10], in [11], in [12] and in assay [14] was inactive. Besides, the result in [15], in [16], in [17], in [18], in assay [19] and in assay [20] was inactive. Further, the AC50 in [13] is 331 nM (active).
As for `CC(C)OC(=O)Nc1cccc(Cl)c1`, the result in assay [2], in assay [3], in assay [4], in assay [5], in [6] and in assay [7] was inactive. For the same compound, the outcome in assay [8], in assay [10], in assay [11], in assay [13], in [14] and in assay [15] was inactive. The outcome in [16], in assay [17], in assay [18], in [19] and in assay [20] was inactive. In addition, the results for the half-maximal activity concentration (AC50) in [9] and in assay [12] were 3970 nM (active) and 6130 nM (active), respectively.
For `O=[N+]([O-])/N=C1\NCCN1Cc1ccc(Cl)nc1`, the result in [1], in assay [2], in assay [3], in [4], in assay [5] and in assay [6] was inactive. Further, the outcome in assay [7], in assay [8], in assay [9], in assay [10], in [11] and in assay [12] was inactive. The outcome in [13], in assay [14], in [15], in [16], in [17] and in assay [18] was inactive. Besides, the outcome in assay [19] and in [20] was inactive.
